Data as given in PubChem BioAssay AID720591 (Broad Institute, 2013).
Out of some 1,200 compounds screened, about 60 (5%) were called active. Inconclusive results (about 1%) are left out.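 How the source made its calls: active means Decreasing signal and fitted IC50 at most twice the top valid tested dose; inconclusive means Bad fit or a level curve showing 30 to 70% inhibition; inactive means the rest.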 A selection follows. Potency and affinity values are given separately.

What follows are compounds tested against NAD-dependent protein deacylase sirtuin-5, mitochondrial (Homo sapiens) (UniProt Q9NXA8) (assay: sirtuin-5 deacylation blockers, concentration series – biochemical, fluorescence imaging, cherry-pick, set 5, dose response (AID 720591;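 further: 0% = median of neutral control wells and -100% = median of positive control wells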)). Settings: Purified SirT5, succinyl-peptide AMC, trypsin-coupled fluorescence; series mostly up to 15 µM; activity change, negative = inhibition: at the top concentration.
Chain of NAD-dependent protein deacylase sirtuin-5, mitochondrial (Homo sapiens) (Q9NXA8 whole entry, looked up): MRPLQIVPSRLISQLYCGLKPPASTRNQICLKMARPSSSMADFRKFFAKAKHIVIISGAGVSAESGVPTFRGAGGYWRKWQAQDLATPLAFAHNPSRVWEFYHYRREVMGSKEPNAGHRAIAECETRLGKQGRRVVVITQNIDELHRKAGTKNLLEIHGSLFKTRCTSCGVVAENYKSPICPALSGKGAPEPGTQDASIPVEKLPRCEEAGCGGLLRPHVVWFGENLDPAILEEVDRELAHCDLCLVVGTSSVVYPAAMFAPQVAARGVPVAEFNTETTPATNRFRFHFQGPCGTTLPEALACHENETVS

Activity change, negative = inhibition, inactive:
Cc1ccc(CNC(=O)CCCCCNC(=O)N2CCn3c2nc2ccccc23)cc1 -20.1%, O=C(NC1CCCCC1)c1ccc(S(=O)(=O)c2ccccc2)cc1 -29.3%, CCOC(=O)C1CCN(C(=O)Cn2cc(C(=O)OC)c3ccccc32)CC1 -21.2%, COc1ccc(NC(=O)CN2CCN(c3ccccn3)CC2)cc1Cl 5.95%, C=C(C)COc1ccc(-c2ncncc2-c2ccc(OC)cc2)c(O)c1 4.58%, COc1ccc(-c2csc3nc(C(C)C)oc(=O)c23)cc1OC -30.7%, Cn1cc(C(=O)NCCc2ccccc2)c(=O)c2cc(S(=O)(=O)N3CCOCC3)ccc21 3.07%, CC(C)c1ccccc1NC(=O)c1cnccn1 -32.5%, O=C(c1ccccc1)c1coc2ccc(O)c(Cl)c12 -19.4%, Nc1nc(-c2ccc(C(=O)O)cc2)cs1 -22.5%, O=C(O)CCC(=O)Nc1ccc(-c2nc3ccc(C(=O)c4ccccc4)cc3[nH]2)cc1 -28.6%, CC(C)(C)C(=O)Oc1cccc(Nc2ncnc3ccccc23)c1 -14.3%, Cc1ccc(S(=O)(=O)NCC(=O)OCC(=O)NCc2ccc(F)cc2)cc1 -17%, Cc1nnc(SCC(=O)Nc2ncc3c(n2)CC(c2ccccc2)CC3=O)s1 (stereo unspecified) -14%, Cc1ccc(S(=O)(=O)Nc2ccc(N(C)C)cc2)cc1 -8.19%, COc1ccc(N2CC(NC(=O)N3CCc4ccccc43)CC2=O)cc1OC (stereo unspecified) -30%, CN(C)CCOC(=O)NCC12CC3CC(CC(C3)C1)C2 -14.8%, C[C@@H]1CN([C@@H](C)CO)C(=O)CCCn2nncc2CO[C@H]1CN(C)C(=O)C1CCCCC1 -4.24%, CCCCCCN1C[C@@H](O)[C@H](n2cc(COC(=O)c3ccccc3)nn2)C[C@@H]1c1ccc(C)cc1 11.7%, C[C@H]1COc2cc(NCCO)ccc2S(=O)(=O)N1 19.8%, Cc1ccc(S(=O)(=O)N2C[C@@H]3CCCC[C@@H]3[C@@H](C)[C@H]2c2cn(Cc3ccccc3)c3ncccc23)cc1 14.3%, CCOc1ccccc1NC(=O)CN1c2cccc3cccc(c23)S1(=O)=O 12.7%, Nn1c(C2CCC2)nc2cc(Cl)ccc2c1=O -25.2%, CCC(C)C(CO)NCCCn1cnc2c(SC)ncnc21 (stereo unspecified) 4.95%, Cc1nc(NC(=O)c2cc3ccccc3o2)sc1C 7.97%, Cc1csc(NC(=O)c2cc3ccccc3o2)n1 12.3%, Cc1ccc(OCCNC(=O)C2CCCCC2)cc1 7.97%, Cc1cc(C)c2c(CN3CCOCC3)cc(=O)oc2c1 2.2%, COc1ccc(CNC(=O)CCn2ccc3cc(S(=O)(=O)N4CCCC4)ccc32)cc1 -22.9%, COc1ccc(CN(C(=O)c2ccco2)c2ccccc2)cc1 13.5%, COc1ccc(CN(C(=O)c2ccco2)c2ccc(C)cc2)cc1OC -33.2%, CN1C(=O)[C@H]2[C@@H](C3CC3)N3C(=O)CN(CCO)C(=O)[C@@]3(Cc3ccccc3)[C@H]2C1=O -16.4%, CCOc1ccc(-c2noc(CCCC(=O)NC3CCCC3)n2)cc1OC 1.29%, CCCCCNC(=O)C(c1cc2ccccc2o1)n1c(=O)c(-c2ccccc2)nc2ccccc21 (stereo unspecified) -20.3%, COc1ccc(CCNC(=O)COC(=O)CCC(=O)c2ccc(F)cc2)cc1OC 16.3%, CCCCCCNC(=O)c1ccc(Br)o1 2.66%, COc1cc(C(=O)NCC2(N(C)C)CCCCC2)ccc1OCc1ccccc1 5.49%, Cn1c(NCCCO)nc2c1c(=O)n(Cc1ccccc1F)c(=O)n2C 5.2%, CC(=O)c1cc(-c2ccc(F)cc2)n(CCC(=O)NC(C)(C)C)c1C 40.1%, COC(CNC(=O)CC1C(=O)N(Cc2ccccc2)C(C)c2nc3ccccc3n21)OC (stereo unspecified) 16.8%, CCCCNC(=O)C[C@@H]1C[C@@]2(C(=O)OC)CC(C)(C)CC=C2N(Cc2ccco2)C1=O 2.48%, Cc1ccc(S(=O)(=O)N2C[C@@H](C)[C@]3(C2)[C@H](O)[C@H](OC(=O)NCc2ccco2)C[C@H]2C(=O)N(c4ccccc4)C(=O)[C@H]23)cc1 -12.3%, OC[C@@H]1CN(Cc2cccs2)C[C@H](n2cnc3c(Nc4ccccc4)ncnc32)O1 1.28%, CCc1cc2c(=O)c(-c3nc4ccccc4n3C)coc2c(CN2CCCCC2)c1O 32.2%, Cc1ccc(NC(=O)c2ccc3c(c2)CCN3S(C)(=O)=O)cc1 11.9%, Cc1cc(C)cc(N(C(=O)CCC(=O)Nc2cc(C)on2)C(C(=O)NC2CCCC2)c2ccco2)c1 (stereo unspecified) -2.73%, COc1ccc(CC(=O)NCC2CCCN(Cc3ccc(OC(F)(F)F)cc3)C2)cc1 (stereo unspecified) -23.7%, CCOC(=O)C(Cc1ccc(NC(C)=O)cc1)N1C(=O)c2ccccc2C1=O (stereo unspecified) -8.71%, O=C(OCC(=O)N1CCCC1)c1cc(Br)ccc1Cl -18.6%, Oc1ccc(-c2n[nH]c(C(F)(F)F)c2-c2ccccc2)c(O)c1 -7.08%, COc1ccccc1-c1cc(C(=O)NC(C)C)no1 -1.51%, CC1c2nc3ccccc3n2C(CC(=O)NC2CC2)C(=O)N1Cc1ccccc1 (stereo unspecified) 4.72%, Cc1ccc(Cn2c(N3CCN(C)CC3)nc3c2c(=O)[nH]c(=O)n3C)cc1 -22.3%, Cn1c(=O)[nH]c(=O)c2c1nc(N1CCNCC1)n2Cc1ccccc1 15.6%, Oc1ccc(-c2nccc(-c3ccc(Cl)cc3Cl)n2)cc1 -31.7%, Cc1ccc(-c2nc3c(Cl)cc(C(F)(F)F)cn3c2Cc2cccc(F)c2)cc1 6.86%, CC(=O)c1cccc(NC(=O)CCS(=O)(=O)c2ccc(Br)s2)c1 -17.1%, O=C(Nc1ccc2c(c1)OCCO2)C(c1ccnc2ccccc12)N1CCN(c2ccc(F)cc2)CC1 (stereo unspecified) 18.7%, C=CC[C@H](CC(=O)N(CCO)Cc1ccccc1)C(=O)N[C@@H](COC(=O)[C@H](CC=C)CC(=O)OC(C)(C)C)Cc1c[nH]c2ccccc12 17%, CSc1nc(N)nc2c1ncn2CC(=O)NCC1CCCO1 (stereo unspecified) 5.49%, O=C(NCc1ccc(F)cc1)C1CC(=O)N(C2CCCCC2)C1 (stereo unspecified) -24.7%, Cc1cc(C)c(NC(=O)CN(C)C(=O)CNC(=O)c2cccs2)c(C)c1 -17.8%, O=C(Nc1ccccc1Cl)c1cccs1 -20.1%, COc1ccccc1CCNS(=O)(=O)c1cc2c3c(c1)C(C)C(=O)N3CCC2 (stereo unspecified) -29.6%, COc1ccc(Nc2oc(-c3ccco3)nc2S(=O)(=O)c2ccc(F)cc2)cc1 -8.04%, Cc1nn(CC(=O)N(C)C)c(=O)c2ccccc12 -8.69%, Cc1ccc(S(=O)(=O)c2nc(Cc3ccccc3)oc2N2CCOCC2)cc1 -13.3%, Cc1ccc(C(C(=O)NC(C)(C)C)N(C(=O)CCC(=O)Nc2ccccn2)c2ccccc2F)cc1 (stereo unspecified) -3.12%, CO/N=C(\C(=O)N[C@@H]1C(=O)N2C(C(=O)O)=C(COC(C)=O)CS[C@H]12)c1csc(N)n1 (stereo in doubt) -15.9%, Cc1ccc(-c2ccc(=O)n(CC(=O)Nc3ccc4c(c3)OCCO4)n2)cc1 16.6%, COc1ccc(N2CCN(C(=O)CN(C)S(=O)(=O)c3cc(C)ccc3OC)CC2)cc1 -6.06%, N[C@@H](CO)c1nnc([C@H](Cc2ccc(O)cc2)NC(=O)C2CCNCC2)o1 -9.88%, O=S(=O)(CCc1ccncc1)c1ccc(Cl)cc1 7.83%, NCC(O)CN(c1ccccc1)c1ccccc1 (stereo unspecified) 0.799%, O=C(c1cccc(F)c1)N1CCCC(C(=O)N2CCCCC2)C1 (stereo unspecified) -26.3%, O=C(c1cccc(F)c1)N1CCCC(C(=O)N2CCCCCC2)C1 (stereo unspecified) 16.1%, CC(=O)Nc1ccc(S(=O)(=O)Nc2ccc(-n3cnnn3)cc2)cc1 -11.7%, O=C(Nc1ccc(F)cc1)C1CC(=O)n2ncnc2N1 (stereo unspecified) -19.7%, C[C@H](CO)N1C[C@H](C)[C@@H](CN(C)Cc2ccccn2)Oc2ncc(Br)cc2C1=O -20.5%, N#Cc1c(SCC(=O)Nc2nccs2)sc2c(O)cc(=O)[nH]c12 -20.5%, Cc1csc(NC(=O)CSc2sc3c(O)cc(=O)[nH]c3c2C#N)n1 -33.2%, CC(=O)N1N=C(N)SC12CCCC2 -1.47%, C[C@H]1CN([C@@H](C)CO)C(=O)c2cc(Br)cnc2O[C@H]1CN(C)C(=O)c1ccccn1 24.1%, CC(C)NC(=O)N(C)C[C@@H]1OCc2cnnn2CCCC(=O)N([C@@H](C)CO)C[C@H]1C 10.8%, C[C@@H]1CN([C@H](C)CO)C(=O)CCCn2nncc2CO[C@H]1CN(C)C(=O)Nc1cccc2ccccc12 11.2%, Cc1ccnc(NS(=O)(=O)c2ccc(NC(=O)Cc3ccc(F)cc3)cc2)n1 18%, Cc1noc(C)c1COc1ccc(C(=O)N2CCN(S(=O)(=O)c3cccc(F)c3)CC2)cc1 -6.62%, COc1ccc(NC(=O)CN(c2ccc(Cl)cc2)S(C)(=O)=O)cc1OC 3.15%, O=C(COC(=O)CC1CC2CCC1C2)NCc1ccccc1 (stereo unspecified) 15.9%, O=C(COC(=O)CC1CC2CCC1C2)Nc1ccc(F)cc1 (stereo unspecified) 6.05%, COc1ccccc1OCCSc1nc2ccccc2n1CC(O)CO (stereo unspecified) -18.9%, COc1cc(C(=O)NCCCc2nc3ccccc3n2Cc2cc(C)ccc2C)cc(OC)c1OC 9.81%, c1ccc(CCc2nc(-c3ccc(-n4cccc4)cc3)no2)cc1 16.5%, Cc1ccc(-c2noc(CN(C)C(=O)c3ccc(Br)o3)n2)cc1 -17.4%, Cc1ccc(CNC(=O)C2CCCN(S(=O)(=O)N3CC(C)CC(C)C3)C2)cc1 (stereo unspecified) -20.4%, O=C(COc1ccccc1)Nc1ncn[nH]1 -8.98%, COc1cc(C)c(CN2CCN(CC(=O)Nc3ccccc3C(=O)NC3CC3)CC2)cc1OC -25.6%, O=C1CCC(C(=O)N2CCCCCC2)CN1Cc1cccc(C(F)(F)F)c1 (stereo unspecified) -29.3%, CCOC(=O)c1c(C)[nH]c(C)c1C(=O)COC(=O)c1cccc(C)c1O -9.02%, CCOC(=O)c1c(C)[nH]c(C)c1C(=O)COC(=O)c1cc2ccccc2cc1O 7.04%, CCOc1ccc(CCNC(=O)Cn2nc(C)c3c(C)n(-c4ccccc4)nc3c2=O)cc1 -21.5%, CC1=C(C(=O)N2CCOCC2)CC(CC(=O)NCC2CCCCC2)C(=O)N1CCC1=CCCCC1 (stereo unspecified) 31.4%, COC(=O)[C@]12CCCCC=C1N(Cc1cccc3ccccc13)C(=O)[C@H](CC(=O)NCC1CCCCC1)C2 -6.36%, NC(=O)c1ccc(NC(=O)CCCc2nc(-c3ccccc3Cl)no2)cc1 -28.1%, Cc1ccc2c(c1)CO[C@@]21O[C@H](CCO)C[C@H](O)[C@H]1O 3.11%, Cc1ccc(NC(=O)C2CCN(C(=O)c3ccco3)CC2)cc1 12%, Cc1cccc(NC(=O)C2CCN(C(=O)c3ccco3)CC2)c1C -16.4%, CC(C)CCN1CCN(Cc2cnc(N3CCCC3)s2)CC1CCO (stereo unspecified) 10.1%, O=C(Cc1cccs1)N1CCN(S(=O)(=O)c2ccc(Cl)c(C(F)(F)F)c2)CC1 -18.7%, C/C(N)=C(/C#N)C(=O)CSc1nnc(Nc2ccccc2)s1 -26.5%, CCSc1nnc(NC(=O)Cc2ccc(OC)cc2)s1 -29.4%, Cc1ccc(OCCSc2nc3ccccc3n2CCC(=O)O)cc1 -29.2%, CCc1ccc(S(=O)(=O)c2ccc(-n3nc(C)cc3N)cc2)cc1 21.2%, c1ccc(CCn2nnc3ccccc32)cc1 16.6%, CCOC(=O)c1c(-c2ccc(C)cc2)csc1NC(=O)CCN1CC(C)OC(C)C1 (stereo unspecified) 10.9%, CC1C(=O)N2CCCc3cc(S(=O)(=O)N4CCCCC4)cc1c32 (stereo unspecified) 10.4%, CCCCNC(=O)CC1C(=O)N(Cc2ccccc2)C(C)c2nc3ccccc3n21 (stereo unspecified) -23.2%, CCCNC(=O)CC1C(=O)N(Cc2ccccc2)C(C)c2nc3ccccc3n21 (stereo unspecified) -35.5%, CCCCCCN1CCN(C2CN(C3CCCCC3)S(=O)(=O)C2)CC1 (stereo unspecified) 24.6%, CCN(c1ccccc1)S(=O)(=O)c1nnc(NC(=O)C(C)(C)C)s1 -1.58%, COc1ccc(C(CNC(=O)c2cccc(S(=O)(=O)N3CCCCC3)c2)N2CCCC2)cc1 (stereo unspecified) -22.6%
